# Nrf2 activator = qHTS of Nrf2 Activators; AREc32 ARE-luciferase reporter (MCF7-derived line), luminescence, 24 h; Potency, µM (titrated, usually from 46.1 µM), without a hit: at the top dose activation, most hits filed as activators; actives 0.31% (n = 410,000); further: potency means the concentration at half of the fitted maximal effect; % of control where 0% means no effect; nearly all actives have a fitted effect of over 65% in size
#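 ARE-driven firefly luciferase activity in AREc32 cells measured after a 24 hr compound exposure at 37 deg C, using Steady-Glo reagent and a 30 min room-temperature hold.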
# Nrf2 block = Nrf2 qHTS screen for inhibitors; actives 2.1% (n = 360,000); A549 ARE-Fluc reporter, luciferase luminescence, 18-24 h; Potency, µM (top dose mostly 46 µM), for inactives: top-dose activity change, negative = inhibition, hits mostly inhibitors; further: potency means the concentration at half of the fitted maximal effect; on the % scale 0 is the no-effect control and ±100 the full control effect; nearly all actives have a fitted effect of over 60% in size
#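 Reporter: ARE-Fluc in A549. Exposure: 18-24 h, 37 °C, 5% CO2, 5% FBS OPTI-MEM. Readouts: fluorescent cytotoxicity (CellTiter-Fluor), then luminescent Nrf2 signal after BugLite.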
# LDHA inh = qHTS assay for inhibitors of human lactate dehydrogenase; actives 0.15% (n = 480,000); activity change, % (values are at about 110 or 230 µM); purified LDHA, NADH/diaphorase-resazurin fluorescence; hits give low values; L-lactate dehydrogenase A chain (Homo sapiens), P00338; in the data active means activity change below about -30%; inconclusive means mostly about -25% to -30%;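 further: plate controls were DMSO wells for no effect and wells without enzyme for full effect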
#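 Remaining NADH was detected by diaphorase (0.133 mg/mL) converting 37 µM resazurin to fluorescent resorufin, read at 0 and 20 minutes. The preceding 5-minute room-temperature reaction used 2 nM LDHA, 0.2 mM sodium pyruvate and 0.06 mM NADH at pH 7.4.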
# ALOX12 inh = Primary qHTS assay for inhibitors of human arachidonate 12S-lipoxygenase (ALOX12): Round 2. Polyunsaturated fatty acid lipoxygenase ALOX12 (Homo sapiens), P18054. purified 12hLO, xylenol orange hydroperoxide absorbance. Potency, µM (doses to about 108 µM), for the others: at the highest dose activity change, negative = inhibition, usual class: inhibitors. actives 1.1% (n = 580,000). AID 1671190, 2021; further: potency means the concentration at half of the fitted maximal effect; on the % scale 0 is the no-effect control and ±100 the full control effect
#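 Hydroperoxide product was detected by ferrous iron/xylenol orange as the 573 to 405 nm absorbance ratio. Arachidonic acid at 40 uM (final) was turned over for 30 min at room temperature by 150 nM human 12hLO, pH 7.0 Hepes buffer, after 15 min compound preincubation.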
# A549 tox = Nrf2 qHTS screen for inhibitors: counterscreen for cytotoxicity. A549 ARE-Fluc cells, CellTiter-Fluor viability, 18-24 h. actives 0.16% (n = 390,000). AID 504648, 2011. Potency, µM (highest dose often 46 µM), without a hit: at the highest dose activity change, negative = cytotoxicity, hits mostly inhibitors; further: potency means the concentration at half of the fitted maximal effect; on the % scale 0 is the no-effect control and ±100 the full control effect
#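 A549 ARE-Fluc cells in 5% FBS OPTI-MEM, 5000 cells/well, rested 2 h then exposed to compounds in concentration-response for 18-24 h at 37 °C. Viability by CellTiter-Fluor fluorescence (Ex 405/Em 525) after 30 min; luciferase luminescence (BugLite, 15 min, RT) read afterwards.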
# ERG-DNA inh = qHTS for Small Molecule Inhibitors of the ERG Ets/DNA interaction. Transcriptional regulator ERG (Homo sapiens), P11308. fluorescence polarization, His-ERG Ets domain / labelled DNA. Potency, µM (doses to about 76.9 µM), for the others: at the highest dose FP activity, negative = inhibition, usual class: inhibitors. actives 0.028% (n = 370,000); active means well fitted inhibition curve with a large enough effect in the polarisation, with a control signal flat; inconclusive means small, poorly fitted or top-dose-only effect, or effect the other way, or a change in a side signal; inactive means no such curve, though single readings can be large or run the other way; the % refers to the polarisation;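 further: polarization taken with two DNA probes labelled with fluorescein and Texas red; potency means the concentration at half of the fitted maximal effect; % of control where 0% means no effect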
# Target sequence (P11308 whole entry, looked up, the tested form may be a part): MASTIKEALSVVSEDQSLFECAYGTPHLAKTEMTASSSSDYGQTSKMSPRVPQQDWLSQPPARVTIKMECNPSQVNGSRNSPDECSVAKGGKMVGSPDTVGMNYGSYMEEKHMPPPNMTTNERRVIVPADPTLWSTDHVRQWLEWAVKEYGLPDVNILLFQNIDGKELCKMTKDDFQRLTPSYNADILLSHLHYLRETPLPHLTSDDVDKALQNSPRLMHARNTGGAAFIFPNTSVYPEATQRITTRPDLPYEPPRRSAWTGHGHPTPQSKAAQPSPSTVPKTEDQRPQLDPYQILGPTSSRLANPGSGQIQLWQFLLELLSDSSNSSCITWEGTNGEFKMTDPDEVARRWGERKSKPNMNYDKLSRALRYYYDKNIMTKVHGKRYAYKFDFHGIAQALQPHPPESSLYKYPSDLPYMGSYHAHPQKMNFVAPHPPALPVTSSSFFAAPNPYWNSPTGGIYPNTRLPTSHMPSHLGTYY
#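 His-tagged ERG Ets domain (1 uM in the protein solution; 300mM KCl, 50mM Tris-HCl, 1mM EDTA, 1mM DTT, pH 7.5) received compound, then a probe mix of 5 nM fluorescein-DNA and 100nM Texas-615-DNA. Fluorescence polarization was read for both dyes.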
# * marks the source's active call; other numbers are inactive results; ? = inconclusive; / = not tested or not shown; ! = not confirmed by another sample; [ ] = remark or other dose. Sampled rows, rich in hits. Any-hit rate of the full collection: about 2.7%. Unless noted, the call rests on the fitted dose curve; in most records, active means well fitted curve in the direction sought with a large enough effect; inconclusive means small, poorly fitted or top-dose-only effect, or another doubt; inactive means no such curve, though single readings can be large; an effect the other way counts as inactive or inconclusive.
SMILES,Nrf2 activator,Nrf2 block,LDHA inh,ALOX12 inh,A549 tox,ERG-DNA inh
Cc1ccc(CN2CCN(CC(=O)Nc3cccc4nsnc34)CC2)o1,/,/,-16,-12%,/,/
Cc1cc(C)c2c(c1)/C(=C/C(=O)c1ccc(Br)s1)C(=O)N2,0%,9.2µM*,-5,?,?,4%
COc1ccc(-n2nnnc2C(C2CC2)N2CCN(C/C=C/c3ccccc3)CC2)cc1 (stereo not drawn),0%,/,-3,40µM*,/,/
O=C(C=C(Sc1ccccc1)Sc1ccccc1)C(F)(F)F,/,/,21,35µM*,/,/
O=C(c1ccncc1)N1CCN(C2CCC(c3ccccc3)CC2)CC1 (stereo not drawn),0%,21%,-32*,27%,2%,-8%
O=C1c2cccnc2C(=O)N1CO,0%,/,-6,-1%,-2%,-1%
Cc1ccc(-c2cc(C(=O)N3CCN(c4cccc(C(F)(F)F)c4)CC3)c3ccccc3n2)s1,/,/,13,?,/,/
Brc1ccc2nc(SCCOc3ccccc3)[nH]c2c1,0%,-3%,9,-10%,-1%,-1%
CCn1c(C(=O)N2CCCC(C(=O)NCCc3ccc(C)cc3)C2)cc2sccc21 (stereo not drawn),-2%,?,5,16%,-15%,/
Cc1c(C(=O)N(Cc2cccc(F)c2)C2CCS(=O)(=O)C2)oc2cc(Br)ccc12 (stereo not drawn),1%,13µM*,-15,-23%,-20%,3%
COc1ccc2cnn(CC(=O)Nc3ccccc3Cl)c(=O)c2c1OC,/,/,4,0%,/,/
C[C@H](CO)N1C[C@H](C)[C@@H](CN(C)S(=O)(=O)c2ccccc2)Oc2c(NC(=O)Nc3ccc(C(F)(F)F)cc3)cccc2C1=O,-5%,?,11,-1%,-9%,9%
Cc1ccccc1C(=O)NC1CCN(Cc2ccccc2)CC1,0%,1%,-7,-3%,0%,0%
CC(C)(C)c1nc(CSc2n[nH]c(-c3ccccc3F)n2)no1,/,/,0,-25%,/,/
CNC(=O)CN(C)C(=O)c1ccc(N2CCNCC2)c(NS(=O)(=O)c2ccc(C)c(C)c2)c1,/,/,17,-3%,/,/
CCOC(=O)c1ccccc1N/C=C/C(=O)c1cccs1,6.3µM*,?,-1,?,-3%,12%
O=C(NC1CCCC1)c1cc(-c2ccc(Cl)s2)nc2ccccc12,/,/,0,?,/,/
Cc1cc(C2CCCCC2)n(O)c(=O)c1,5%,?,-9,40µM*!,1%,-4%
C=CCn1c(SCC(=O)c2ccc(O)c(O)c2)nnc1-c1cccc(C)c1,7%,16%,11,8.9µM*,-14%,4%
CC(C)(C)NC(=O)C[C@@H]1CCNC[C@@H]1Cc1cc(-c2ccc(C(C)(C)C)cc2)on1,/,/,/,35µM*,/,/
CCC(C)NC(=O)Cn1c(=O)c2c(ncn2C2CCCC2)n(Cc2ccccc2)c1=O (stereo not drawn),/,/,0,-1%,/,/
CC1CCCN(S(=O)(=O)c2ccc([N+](=O)[O-])cc2)C1 (stereo not drawn),3%,-1%,0,-4%,?,-4%
C/C(=N\NC(=O)CSCc1ccc(Cl)cc1)c1ccc2c(c1)OCCO2,0%,16µM*,-2,0%,-7%,-6%
Cc1ccc(S(=O)(=O)N2CCN(c3nc(-c4cccs4)nc4ncccc34)CC2)cc1,/,12µM*,0,/,-15%,/
Cc1ccc(NC(=S)NCC2(C)CC(NC(=S)Nc3ccc(C)cc3C)CC(C)(C)C2)c(C)c1 (stereo not drawn),/,/,-5,7.1µM*,/,/
SMILES,Nrf2 activator,Nrf2 block,LDHA inh,ALOX12 inh,A549 tox,ERG-DNA inh
Cc1cccc(CSc2nnc(CCNC(=O)OC(C)(C)C)o2)c1,0%,-8%,0,7.9µM*,0%,4%
COc1ccc(NC(=S)NC2CCCC2)c(OC)c1,0%,1%,-3,1%,15%,0%
C/C(=N\NC(=S)Nc1c(C)cccc1C)c1ccc(OC(F)F)cc1,7%,?,-5,35µM*,?,15%
COc1cc(C2CC(=O)N3CN(c4cccc(C)c4)CSC3=C2C#N)ccc1O (stereo not drawn),/,/,6,2µM*,/,/
O=C(Nc1nc2c(s1)CCCC2)c1ccc(S(=O)(=O)N2CCCc3ccccc32)cc1,8%,18µM*,-9,-23%,-18%,3%
COc1ccc(-c2c[n+]3c(n2-c2ccccc2)CCCCC3)cc1,0%,?,-1,-1%,-11%,4%
O=C(c1ccccc1)c1ccccc1N1C(=O)C=CC1=O,16%,-22%,-7,7.9µM*,-5%,1%
COc1ccc(-c2cn3ccccc3n2)cc1[N+](=O)[O-],8%,?,-2,-10%,4%,-10%
COC(=O)c1cc(N2CCOCC2)ccc1N,/,/,-16,-18%,/,/
Cc1ccc(S(=O)(=O)N2CCN(C(=O)c3cc4cc(C)ccc4nc3C)CC2)cc1,/,/,7,40µM*,/,/
COc1ccc(CN2Cc3cc(NC(=O)c4cc(OC)cc(OC)c4)ccc3OC(C)C2=O)cc1 (stereo not drawn),/,/,/,-10%,/,/
CC1CCC2C(=O)N(c3ccc(Cc4ccncc4)cc3)C(=O)C2C1 (stereo not drawn),-1%,10µM*,0,-3%,-14%,1%
CCOc1cc(CNc2ncc(-c3ccc(OC)cc3)n2C)ccc1O,0%,-7%,-3,1µM*,4%,-2%
Cc1ccc(S(=O)(=O)NC2CC2)cc1C(=O)Nc1ccc(N2CCCCC2)c2ccncc12,/,/,66,22%,/,/
CC(=O)c1cccc(NC(=O)O[C@@H]2CO[C@H]3[C@@H]2OC[C@@H]3NC(=S)Nc2cccc3ccccc23)c1,/,/,/,6%,/,/
COc1cccc(CN2CCC(C(=O)N3CCN(c4ccccc4F)CC3)CC2)c1,0%[9.22 µM],5%,-8,-19%,1%,7%
CC(=O)N1c2ccc(S(=O)(=O)NCC3CCC(C(=O)Nc4cccc(C)c4)CC3)cc2CC1C (stereo not drawn),6%,?,-3,-23%,-2%,-1%
CCCc1cc(N2CCN(c3ccccc3F)CC2)n2cnnc2n1,-1%,16µM*,2,-5%,-13%,0%
CCOC(=O)C1=C(O)C(=O)N(c2ccccc2)C1c1ccccc1F (stereo not drawn),/,/,-2,-9%,/,/
COc1ccc(NC(=O)/C(Cl)=C(/Cl)S(=O)Cc2ccccc2)cn1 (stereo not drawn),-2%,-117%,-6,?,21µM*,3%
C#CCNC(=O)C1CN(c2cccc(Cl)c2)C(=O)N1 (stereo not drawn),/,/,/,50µM*!,/,/
O=C(CCCn1c(SCC(=O)c2ccc(O)c(O)c2)nc2ccccc2c1=O)NCC1CCCO1 (stereo not drawn),1%,10%,24,1.8µM*,-12%,2%

# From PubChem BioAssay
